# From PubChem BioAssay (NCI)
# Compounds without any hit were thinned out: in the full panel of roughly 79,000, 15% have a hit. A number with no mark means an inactive call. Activity calls are given as the source filed them. Rule as the data show it: active = growth inhibition above about 70%; inactive = the rest.
# Tests used:
# [1] = NCI Yeast Anticancer Drug Screen. Data for the rad52 strain (AID 147);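 also: 0% = growth of vehicle-treated control cultures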; conditions: S. cerevisiae rad52 mutant growth inhibition, hits give high values
# Outline: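 Growth of repair-deficient yeast cells was compared between compound-treated and vehicle-treated cultures to give percent inhibition.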
# [2] = NCI Yeast Anticancer Drug Screen. Data for the rad50EPP+ strain (AID 151);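 also: 0% = growth of vehicle-treated control cultures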; conditions: S. cerevisiae rad50 mutant strain, hits give high values
# Outline: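 Measured: growth inhibition of rad50EPP+ yeast. Reference: vehicle-treated controls. Screen uses strains with defined genetic alterations in DNA damage repair or cell cycle control.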
# [3] = NCI Yeast Anticancer Drug Screen. Data for the mgt1 strain (AID 153); conditions: S. cerevisiae mgt1 mutant growth inhibition, hits give high values
# Outline: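 Compounds were applied to mgt1 mutant yeast, and growth was then compared against vehicle-treated control cultures to give percent inhibition.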
# [4] = NCI Yeast Anticancer Drug Screen. Data for the rad50 strain (AID 155);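 also: 0% = growth of vehicle-only cultures of the same strain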; conditions: S. cerevisiae rad50 strain growth inhibition, hits give high values
# Outline: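 Cells are treated with compound, grown, and their growth is then scored against vehicle-only cultures of the same repair-deficient yeast strain.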
# [5] = NCI Yeast Anticancer Drug Screen. Data for the mec2-1 strain (AID 157); conditions: S. cerevisiae mec2-1 strain, hits give high values
# Outline: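 Compounds were applied to mec2-1 yeast cells. Their growth was then compared with that of vehicle-treated cultures to give growth inhibition.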
# [6] = NCI Yeast Anticancer Drug Screen. Data for the rad14 strain (AID 159);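 also: 0% = growth of vehicle-treated control cultures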; conditions: S. cerevisiae rad14 strain growth inhibition, hits give high values
# Outline: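 Readout: yeast growth inhibition, referenced to vehicle-only cultures. Strain bears a defined alteration in DNA damage repair.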
# [7] = NCI Yeast Anticancer Drug Screen. Data for the sgs1 mgt1 strain (AID 161);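 also: 0% = growth of cultures given vehicle only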; conditions: S. cerevisiae sgs1 mgt1 strain, hits give high values
# Outline: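 Yeast cells carrying a defined DNA-repair defect were exposed to test compounds. Growth inhibition was measured relative to vehicle-treated controls.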
# [8] = NCI Yeast Anticancer Drug Screen. Data for the CLN2oe strain (AID 163);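 also: 0% = growth of vehicle-only control cultures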; conditions: S. cerevisiae CLN2oe strain, hits give high values
# Outline: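 Cells of an engineered yeast line with disturbed cell-cycle regulation are treated with compound. Inhibition of growth is then calculated relative to the vehicle-treated reference.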
# [9] = NCI Yeast Anticancer Drug Screen. Data for the cln2 rad14 strain (AID 165);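 also: 0% = growth equal to vehicle treated cultures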; conditions: S. cerevisiae cln2 rad14 strain, hits give high values
# Outline: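 Strain: cln2 rad14 yeast, altered in cell cycle control and DNA damage repair. Read-out: growth inhibition vs vehicle.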
# [10] = NCI Yeast Anticancer Drug Screen. Data for the bub3 strain (AID 167); conditions: S. cerevisiae bub3 mutant strain, hits give high values
# Outline: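 Part of a panel of yeast mutants defective in DNA damage repair or cell cycle regulation. Each strain is grown with compound, and inhibition is calculated relative to solvent-treated cultures.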
# [11] = NCI Yeast Anticancer Drug Screen. Data for the wt2 strain (AID 169);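 also: 0% = growth of vehicle-treated yeast cultures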; conditions: S. cerevisiae wt2 strain growth inhibition, hits give high values
# Outline: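 Growth of compound-treated yeast is measured and expressed as inhibition relative to vehicle-only controls.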
# [12] = NCI Yeast Anticancer Drug Screen. Data for the mlh1 strain (AID 171);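 also: 0% = growth of vehicle-treated control cultures of the same strain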; conditions: S. cerevisiae mlh1 strain growth inhibition, hits give high values
# Outline: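 Test agents were incubated with yeast bearing a defined DNA damage repair or cell cycle control alteration; values are growth inhibition normalised to vehicle-treated cultures.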
# [13] = NCI Yeast Anticancer Drug Screen. Data for the sgs1 strain (AID 173);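 also: 0% = growth of vehicle-only control cultures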; conditions: S. cerevisiae sgs1 mutant, hits give high values
# Outline: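 Strain with an altered DNA repair or cell cycle pathway exposed to compound. Growth then measured. Value = inhibition versus vehicle control.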
# [14] = NCI Yeast Anticancer Drug Screen. Data for the mlh1 rad18 strain (AID 175); conditions: S. cerevisiae mlh1 rad18 strain growth inhibition, hits give high values
# Outline: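 A repair-deficient yeast strain is exposed to test compound, and growth is scored relative to vehicle-treated controls.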
# [15] = NCI Yeast Anticancer Drug Screen. Data for the rad18 strain (AID 177); conditions: S. cerevisiae rad18 mutant growth inhibition, hits give high values
# Outline: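 DNA-repair-defective yeast; compound treatment; growth inhibition scored against vehicle.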
# [16] = at 5.0 µM (retest, dose inferred, filed as 0.5)
# [17] = at 50.0 µM (retest, dose inferred, filed as 5.0)
structure (smiles),measurement,setting,value
O=C(Nc1ccc(Cl)cc1)c1cc2cc(N=Nc3ccccc3Cl)ccc2oc1=O,growth inhibition,[1]; at 1.2 µM,8%
same,growth inhibition,[1]; at 3.7 µM,25%
same,growth inhibition,[1]; at 11.0 µM,58%
same,growth inhibition,[1]; at 33.0 µM,89% (active)
same,growth inhibition,[1]; at 100.0 µM,92% (active)
same,growth inhibition,[2]; at 1.2 µM,39%
same,growth inhibition,[2]; at 3.7 µM,75% (active)
same,growth inhibition,[2]; at 11.0 µM,89% (active)
same,growth inhibition,[2]; at 33.0 µM,90% (active)
same,growth inhibition,[2]; at 100.0 µM,86% (active)
same,growth inhibition,[3]; at 1.2 µM,3%
same,growth inhibition,[3]; at 3.7 µM,11%
same,growth inhibition,[3]; at 11.0 µM,48%
same,growth inhibition,[3]; at 33.0 µM,92% (active)
same,growth inhibition,[3]; at 100.0 µM,95% (active)
same,growth inhibition,[4]; at 1.2 µM,4%
same,growth inhibition,[4]; at 3.7 µM,13%
same,growth inhibition,[4]; [16],54%
same,growth inhibition,[4]; at 11.0 µM,38%
same,growth inhibition,[4]; at 33.0 µM,84% (active)
same,growth inhibition,[4]; [17],54%
same,growth inhibition,[4]; at 50.0 µM,88.8% (active)
same,growth inhibition,[4]; at 100.0 µM,90% (active)
same,growth inhibition,[5]; at 1.2 µM,3%
same,growth inhibition,[5]; at 3.7 µM,10%
same,growth inhibition,[5]; [16],7%
same,growth inhibition,[5]; at 11.0 µM,40%
same,growth inhibition,[5]; at 33.0 µM,94% (active)
same,growth inhibition,[5]; [17],7%
same,growth inhibition,[5]; at 50.0 µM,88.5% (active)
same,growth inhibition,[5]; at 100.0 µM,95% (active)
same,growth inhibition,[6]; at 1.2 µM,4%
same,growth inhibition,[6]; at 3.7 µM,5%
same,growth inhibition,[6]; at 11.0 µM,62%
same,growth inhibition,[6]; at 33.0 µM,95% (active)
same,growth inhibition,[6]; at 100.0 µM,94% (active)
same,growth inhibition,[7]; [16],25%
same,growth inhibition,[7]; [17],25%
same,growth inhibition,[7]; at 50.0 µM,84.8% (active)
same,growth inhibition,[8]; at 1.2 µM,3%
same,growth inhibition,[8]; at 3.7 µM,13%
same,growth inhibition,[8]; at 11.0 µM,40%
same,growth inhibition,[8]; at 33.0 µM,89% (active)
same,growth inhibition,[8]; at 100.0 µM,92% (active)
same,growth inhibition,[9]; [16],12%
same,growth inhibition,[9]; [17],12%
same,growth inhibition,[9]; at 50.0 µM,82.8% (active)
same,growth inhibition,[10]; at 1.2 µM,-14%
same,growth inhibition,[10]; at 3.7 µM,-19%
same,growth inhibition,[10]; [16],13%
same,growth inhibition,[10]; at 11.0 µM,26%
same,growth inhibition,[10]; at 33.0 µM,93% (active)
same,growth inhibition,[10]; [17],13%
same,growth inhibition,[10]; at 50.0 µM,86.2% (active)
same,growth inhibition,[10]; at 100.0 µM,93% (active)
same,growth inhibition,[11]; at 1.2 µM,5%
same,growth inhibition,[11]; at 3.7 µM,15%
same,growth inhibition,[11]; at 11.0 µM,57%
same,growth inhibition,[11]; at 33.0 µM,91% (active)
same,growth inhibition,[11]; at 100.0 µM,94% (active)
same,growth inhibition,[12]; at 1.2 µM,1%
same,growth inhibition,[12]; at 3.7 µM,7%
same,growth inhibition,[12]; at 11.0 µM,38%
same,growth inhibition,[12]; at 33.0 µM,95% (active)
same,growth inhibition,[12]; at 100.0 µM,95% (active)
same,growth inhibition,[13]; at 1.2 µM,11%
same,growth inhibition,[13]; at 3.7 µM,24%
same,growth inhibition,[13]; at 11.0 µM,70% (active)
same,growth inhibition,[13]; at 33.0 µM,93% (active)
same,growth inhibition,[13]; at 100.0 µM,92% (active)
same,growth inhibition,[14]; [16],23%
same,growth inhibition,[14]; [17],23%
same,growth inhibition,[14]; at 50.0 µM,85.4% (active)
same,growth inhibition,[15]; at 1.2 µM,4%
same,growth inhibition,[15]; at 3.7 µM,24%
same,growth inhibition,[15]; at 11.0 µM,68%
same,growth inhibition,[15]; at 33.0 µM,92% (active)
same,growth inhibition,[15]; at 100.0 µM,91% (active)
